High-throughput results (PubChem)
15-hLO inh – 15-hLO (ALOX15) enzyme inhibition | P16050 | purified 15hLO-1, xylenol orange hydroperoxide absorbance | Potency, µM (titrated, usually from 57.1 µM), for inactives: at the highest dose activity change, negative = inhibition, usual class: inhibitors | hit rate 1.4% among 74,000 | AID 887; also: nearly all actives have a fitted effect of over 55% in size
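40 nM 15hLO-1 + cpd, 15 min RT; start w/ 50 uM AA (final), 6 min RT; stop/detect w/ 200 uM XO + 300 uM Fe(II) in 50 mM H2SO4, 30 min; A573/A405. Buffer 25 mM Hepes pH 7.5, 0.01% Triton X-100. No-enzyme wells as negative control.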
ERK AVP block – blocks ERK signaling stimulated by vasopressin | HEK293-V1b, vasopressin-stimulated pERK AlphaScreen | Potency, µM (top dose mostly 57.5 µM), inactives show at the highest dose activity, negative = inhibition, usual class: inhibitors | hit rate 0.99% among 72,000 | AID 995; also: nearly all actives have a fitted effect of over 55% in size
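Overnight-seeded V1b-HEK293 cells in 1% FBS got compound, then vasopressin (25 nM final, 5 min, 37C), then lysis buffer. AlphaScreen detection of phospho-ERK; activity normalized to basal and full-stimulation controls.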
Tau filament bind – binders of human tau filaments. hit rate 2% among 71,000. recombinant tau filaments, thioflavin S fluorescence, 15 h; filaments grown with octadecylsulfate alongside compound. Potency, µM (doses to about 57.1 µM), inactives show at the top dose activity change, negative = inhibition. P10636. AID 596;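 also: actives lower thioflavin S fluorescence by blocking filaments or displacing dye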
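Recombinant tau protein (human, 1 uM final) plus 30 uM ODS in HEPES pH 7.4 with NaCl, DTT and thioflavine S. Compound present from the start; fluorescence at 510 nm after 15 h, 37 C.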
DNA Pol III inh – DNA polymerase III holoenzyme inhibition. reconstituted DNA polymerase III holoenzyme replication, biochemical. Potency, µM (top dose mostly 57.1 µM), without a hit: top-dose activity change, negative = inhibition. hit rate 0.25% among 71,000. AID 603
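Reconstituted *E. coli* holoenzyme (0.35 nM Pol III, 1 nM beta, 154 nM SSB, 2 nM primase) was preincubated with compound for 15 min at RT. Synthesis on 1.4 nM ssM13Gori ran 35 min, then was stopped with PicoGreen/EDTA and read as dsDNA fluorescence.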
Bst PK mod – modulators of Bacillus stearothermophilus pyruvate kinase; Potency, µM; purified pyruvate kinase, luminescence ATP production; ribose 5-phosphate activator present at AC10; hit rate 1.2% among 51,000; in the data active = potency below about 11 µM; inconclusive = mostly about 12 µM to 25 µM;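 the screen sought inhibitors and activators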;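 also: scaled between full activation by ribose 5 phosphate and full inhibition by luteolin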
FLuc inh – blocks Photinus pyralis firefly luciferase activity; purified firefly luciferase, luminescence, 8 min; hit rate 2.2% among 72,000; Potency, µM (top dose mostly 57.1 µM), without a hit: at the top dose activity change, negative = inhibition, actives largely listed as inhibitors; AID 411; P08659; also: nearly all actives have a fitted effect of over 40% in size
Target sequence (P08659 whole entry, looked up): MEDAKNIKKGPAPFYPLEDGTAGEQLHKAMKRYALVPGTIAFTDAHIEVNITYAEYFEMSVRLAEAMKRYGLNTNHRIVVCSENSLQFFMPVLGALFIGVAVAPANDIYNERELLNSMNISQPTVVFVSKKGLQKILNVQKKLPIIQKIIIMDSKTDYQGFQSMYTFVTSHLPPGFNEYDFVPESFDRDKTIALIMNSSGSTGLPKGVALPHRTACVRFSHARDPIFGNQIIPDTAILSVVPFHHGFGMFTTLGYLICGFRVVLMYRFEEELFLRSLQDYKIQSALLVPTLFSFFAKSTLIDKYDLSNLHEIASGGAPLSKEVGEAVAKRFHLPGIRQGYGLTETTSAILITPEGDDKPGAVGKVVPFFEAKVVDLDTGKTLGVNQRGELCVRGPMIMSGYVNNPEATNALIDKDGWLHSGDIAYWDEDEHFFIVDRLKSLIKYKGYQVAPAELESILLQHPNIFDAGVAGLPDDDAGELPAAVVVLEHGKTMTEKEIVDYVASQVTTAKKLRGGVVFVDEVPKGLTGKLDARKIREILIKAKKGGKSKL
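Titration-based qHTS; buffer 50 mM imidazole pH 7.2, 50 mM KCl, 7 mM MgCl2, 10 uM ATP, 0.01% Tween 20, 0.05% BSA; luciferase/luciferin detector mix added after compound; 8 min, ambient; luminescence.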
* marks the source's active call; other numbers are inactive results; i = inactive; ? = inconclusive; / = not tested or not shown; [ ] = remark or other dose. Rows were chosen to be rich in hits. Some 6% of all compounds tested hit in one or more screens of this group. Unless noted, calls follow the shape of the dose curve; as a rule, active = well fitted curve in the direction sought with a large enough effect; inconclusive = small, poorly fitted or top-dose-only effect, or another doubt; inactive = no such curve, though single readings can be large; an effect the other way counts as inactive or inconclusive. Unless noted, % is scaled to controls: 0 for no effect and ±100 for the full control effect; potency is read from the fitted curve at half-maximal effect.

SMILES | 15-hLO inh | ERK AVP block | Tau filament bind | DNA Pol III inh | Bst PK mod | FLuc inh
C=C(C)C1CCC(C)=C1COC(=O)Nc1ccccc1 (configuration not stated) | 6.31µM* | / | / | / | / | /
Oc1ccccc1NCC(O)Cn1ccc2ccccc21 (configuration not stated) | 6.31µM* | -5.6% | 12.6µM* | -3.2% | >57 | 3.3%
N[C@H](CCC(=O)NCS(=O)(=O)O)C(=O)O | 11.7% | 1.6% | 10.3% | -0.9% | / | 2.2%
COc1ccc(Cn2c(C3CC3)nc3ccc(NC(C)=O)cc3c2=O)cc1 | 3.9% | 0.1% | 224.4% | -2.3% | / | 20µM*
O=C(Nc1ccon1)c1cc2c(s1)CCCCCC2 | ? | 6.4% | -17.8% | 1.6% | / | 25.1µM*
O=C1CS/C(=N\C(=O)N2c3ccccc3Sc3ccccc32)N1 | ? | 4.5% | 3.16µM* | 4.1%[11.4 µM] | / | -2.8%
Cc1cc(C(=O)COC(=O)CN(C)S(=O)(=O)c2ccc(Cl)cc2)c(C)n1CC1CCCO1 (configuration not stated) | 14.9% | -9.2% | -4.5% | ? | >57 | -12.9%
CN(CCc1ccccn1)c1ccc2c(c1)C(=O)c1ccccc1-2 | 1.8%[11.4 µM] | -12.8%[11.5 µM] | 3.98µM* | -9.5%[11.4 µM] | / | -24.1%[11.4 µM]
COc1ccc(C2C3=C(CC(C)(C)CC3=O)Oc3ncn(CC(C)C)c(=N)c32)cc1 (configuration not stated) | 0.5% | -9.0% | 3.98µM* | -1.4% | >57 | 1.3%
CC(=O)N1CCCc2cc(S(=O)(=O)CCC(=O)N3CCN(c4cccc(C)c4)C(C)C3)ccc21 (configuration not stated) | 0.4% | ? | 8.4% | 15.8µM* | / | 1.7%
CCCCNC(=O)CC1Nc2ccccc2NC1=O (configuration not stated) | -12.1% | / | -15.4% | -2.8% | / | 0.5%
Cc1ccc(-c2cc(-c3ccccc3Cl)[nH]n2)c(O)c1 | / | -26.7% | 0.2% | -2.4% | / | 10µM*
O=C(Nc1ccc(Cl)cc1C(=O)Nc1ccncc1)c1ccco1 | 2.51µM* | ? | -16.6% | 2.2% | / | -1.3%
Cc1ccc2nc(-c3ccccn3)oc2c1 | -7.8% | -2.9% | -0.4% | -9.5% | 6.9* | 7.94µM*
CO[C@@H]1/C=C\O[C@]2(C)Oc3c(C)c(O)c4c(O)c(cc(O)c4c3C2=O)NC(=O)/C(C)=C\C=C/[C@H](C)[C@@H](O)[C@H](C)[C@H](O)[C@H](C)[C@H](OC(C)=O)[C@@H]1C | -16.8%[11.4 µM] | -12.3%[11.5 µM] | -6.8%[11.4 µM] | -2.1%[11.4 µM] | / | 0.1%[11.4 µM]
O=[N+]([O-])c1cc(Cc2cc([N+](=O)[O-])c3cccnc3c2O)c(O)c2ncccc12 | -0.1%[11.4 µM] | 7.6%[11.5 µM] | -28.4%[11.4 µM] | -27.0%[11.4 µM] | / | -0.1%[11.4 µM]
COc1cc(C(=O)Nc2ccccn2)cc(OC)c1OC | / | / | / | / | >25.6 | 1.1%[25.5 µM]
CCCSc1nnc2n(Cc3ccccc3)c(=O)c3c4c(sc3n12)CCC4 | / | / | / | / | >25.6 | -1.3%[25.5 µM]
CC1=C(/C=C/C(C)=C/C=C/C(C)=C\C=O)C(C)(C)CCC1 | -28.4% | -3.4% | 6.31µM* | -5.6% | / | /
N#Cc1cccc(-c2nc(NCc3cccnc3)c3ccccc3n2)c1 | -19.9% | ? | 25.0% | -7.8% | / | 2.0%[2.29 µM]
Sc1ccc2ccccc2c1CNCc1ccccc1 | -14.9%[11.4 µM] | -0.5%[11.5 µM] | 3.9%[11.4 µM] | -10.3%[11.4 µM] | / | 2.5%[11.4 µM]
COC(=O)NC(c1ccccc1)[C@@]1(C(=O)OC)CCCC1=O (some centres not stated) | 9.5%[11.4 µM] | -5.8%[11.5 µM] | / | / | / | /
CCc1ccc(-c2cn(-c3nc(C)cc(C)n3)c(=N)o2)cc1 | 7.5% | -6.8% | 89.1% | -5.1% | / | 15.8µM*
c1ccc(-c2cn3nc(-c4ccccc4)sc3n2)cc1 | 7.9% | 23.0% | 1.0% | 1.2% | / | 0.126µM*
C=C1CC[C@@H](O)C/C1=C/C=C1\CCC[C@]2(C)[C@@H]1CC[C@H]2[C@@H](C)CCCC(C)C | / | / | ? | 0.9% | / | 2.5%[11.4 µM]
SMILES | 15-hLO inh | ERK AVP block | Tau filament bind | DNA Pol III inh | Bst PK mod | FLuc inh
COc1ccc(OC)c(S(=O)(=O)Nc2ccc(O)c(Sc3ncn[nH]3)c2)c1 | 12.6µM* | -10.3% | 11.8% | -4.9% | >57 | 2.4%
Cc1ccc(-c2nnc3n2N=C(c2ccccc2)CS3)cc1 | 3.0% | / | 30.8% | -4.4% | / | -1.2%
O=C(COC(=O)c1ccco1)Nc1ccc2c(c1)OCCO2 | 11.5% | 8.4% | -1.5% | -7.0% | ? | 10µM*
O=C1C2C3C=CC(C3)C2C(=O)N1CNc1ccc(O)cc1 (configuration not stated) | ? | 2.4% | 15.8µM* | -13.2% | i | -9.7%
O=C(COc1ccc2ccc(=O)oc2c1)Nc1ccc2c(c1)OCCO2 | -3.6% | -1.1% | 403.1% | -4.5% | / | 12.6µM*
CCCCn1c(SCC(=O)NC(=O)NCc2ccco2)nc2cc(S(N)(=O)=O)ccc21 | 10µM* | ? | 14.7% | -18.7% | >57 | -18.3%
COC(=O)c1c(C)nn(-c2ccccc2)c1N | 5.1% | -3.9% | -11.1% | -0.7% | / | -4.8%
COc1cc([C@@H]2c3cc4c(cc3[C@@H](O[C@@H]3O[C@H]5CO[C@@H](C)O[C@@H]5[C@@H](O)[C@H]3O)[C@@H]3COC(=O)[C@@H]23)OCO4)cc(OC)c1O | -29.8%[25.6 µM] | 19.5% | -64.8% | 5.0% | / | ?
Cc1cc(C)c2c(=O)n(CC(=O)NCCCN3CCOCC3)sc2n1 | ? | -7.9% | -24.5% | -2.2% | / | 12.6µM*
COc1nc(Cl)nc(Cl)c1Cl (tested in a mixture with another compound) | -2.7%[11.4 µM] | -7.5%[11.5 µM] | 1.6%[11.4 µM] | -5.6%[11.4 µM] | / | -1.9%[11.4 µM]
COc1ccc(S(=O)(=O)N2c3ccc(Cl)cc3[C@](O)(c3ccccc3Cl)[C@@H]2C(=O)N2CCC[C@H]2C(N)=O)cc1OC | 15.8µM* | 3.98µM* | / | / | / | /
Cc1cccc(-n2ncc3c(Nc4ccc(F)cc4)ncnc32)c1 | -12.3% | / | 61.3% | 0.2% | / | ?
CCOC(=O)c1c(C)[nH]c2ccc3c(c12)CN1CCc2cc(OC)ccc2[C@@H]1O3 | -0.5%[25.6 µM] | -0.5% | 2.51µM* | -6.4% | / | 1.3%
C/C(CCN1CCCc2nc(C)c(C)cc21)=N\OC[C@@H](O)[C@@H]1O[C@@H]2OC(C)(C)O[C@@H]2[C@H]1O | 4.5%[11.4 µM] | 20.9%[11.5 µM] | / | / | / | 2.3%[11.4 µM]
Cc1ccc2c(c1)-c1c(ssc1=S)C(C)(C)N2C(=O)CSc1nncn1C | 15.8µM* | -11.4% | 7.94µM* | 0.2% | / | -2.4%
CN1Cc2cc(C(=O)c3cc(Cl)cc(CSc4ncccn4)c3O)cnc2NC1=O | -17.8% | -29.0% | 15.8µM* | -6.4% | >57 | -4.4%
Cc1ccccc1CS(=O)(=O)CCC(=O)NCCCN1CCN(c2ccccc2F)CC1 | -0.6% | -6.2% | 6.8% | 6.5% | >57 | 1.9%
